The full ranking holds about 33,000 sequences; the median of “E-score (-0.5 to 0.5)” is about -0.015, and the highest 2% start at about 0.3. The list comes from a sample in which the highest values are over-represented; it also holds similar and randomly drawn sequences.
These sequences were tested against T1, Abf1 (UniProt P14164) (assay: PBM E-score (8-mer binding enrichment) (E-score (-0.5 to 0.5)); higher = stronger / more preferred TF binding). Details: protein concentration: 200 nM; construct: GST-full length.
T1 sequence: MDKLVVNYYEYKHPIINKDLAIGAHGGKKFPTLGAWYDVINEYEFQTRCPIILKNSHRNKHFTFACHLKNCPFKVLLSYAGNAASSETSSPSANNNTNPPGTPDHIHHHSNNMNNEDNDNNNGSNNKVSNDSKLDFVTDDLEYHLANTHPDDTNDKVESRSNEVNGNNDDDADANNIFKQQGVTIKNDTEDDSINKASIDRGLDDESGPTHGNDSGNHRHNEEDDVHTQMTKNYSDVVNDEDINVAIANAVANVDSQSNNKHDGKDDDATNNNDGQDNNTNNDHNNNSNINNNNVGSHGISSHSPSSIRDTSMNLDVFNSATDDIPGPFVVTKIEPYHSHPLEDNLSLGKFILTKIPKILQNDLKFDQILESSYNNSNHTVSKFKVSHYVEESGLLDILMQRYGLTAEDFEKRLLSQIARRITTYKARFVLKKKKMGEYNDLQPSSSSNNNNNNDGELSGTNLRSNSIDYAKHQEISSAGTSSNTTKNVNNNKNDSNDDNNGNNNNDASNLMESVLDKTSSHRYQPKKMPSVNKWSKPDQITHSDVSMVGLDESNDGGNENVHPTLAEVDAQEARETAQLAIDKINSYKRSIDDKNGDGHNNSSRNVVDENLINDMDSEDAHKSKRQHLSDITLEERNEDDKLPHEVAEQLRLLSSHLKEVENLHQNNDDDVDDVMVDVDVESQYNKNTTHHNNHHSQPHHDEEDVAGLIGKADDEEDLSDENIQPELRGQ
Experimental: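 Universal 'all 10-mer' protein binding microarrays (Agilent AMADID 015681) probed with GST-tagged S. cerevisiae TFs (full-length or DBD) made by in vitro transcription/translation (PURExpress), about 100-200 nM. Bound TF was detected with fluorescent anti-GST. Each ungapped 8-mer (which stands for itself and its reverse complement) is scored by the PBM enrichment score (E-score), a modified Wilcoxon-Mann-Whitney statistic from -0.5 to +0.5, computed with the Universal PBM Analysis Suite. Scale: above 0.35 generally sequence-specific binding.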

| Sequence | PBM E-score |
| --- | --- |
| GGACATCA | 0.215 |
| GCACGTCA | 0.0421 |
| AGACTTTG | 0.0104 |
| ATCGTGCC | 0.276 |
| AACGCTGT | 0.00818 |
| CGGTGACG | 0.235 |
| GTAACTAA | -0.0125 |
| GGAGGTCA | 0.0571 |
| CAGCTTTC | -0.00915 |
| TAGTGAGA | 0.0964 |
| CAGCTCCA | -0.238 |
| CCTGGAAC | -0.0203 |
| CAGGTAAG | -0.0344 |
| ACCGCTGA | -0.057 |
| AGACATTA | -0.0164 |
| CCGATATA | 0.0343 |
| AATTAATA | 0.302 |
| AAGCCGTA | 0.193 |
| CTCACCAC | -0.0754 |
| ATCGTAAG | 0.108 |
| AAGTGATT | 0.347 |
| ATGATATG | 0.367 |

| Sequence | PBM E-score |
| --- | --- |
| GACGACAC | 0.252 |
| AACCGGGG | -0.212 |
| CGTGGTTC | 0.0193 |
| GTTACGAA | 0.208 |
| ACGGCGCG | 0.324 |
| CGTGATCC | -0.0112 |
| GTGACACA | 0.343 |
| AAACTCCT | -0.13 |
| TGACCGAA | 0.0507 |
| CGTACAAG | 0.357 |
| AATCACGC | 0.127 |
| ACAACGCT | -0.0795 |
| CGTACATC | 0.134 |
| CATATAAG | 0.0553 |
| ACAACTCG | 0.0757 |
| TCAGACGA | 0.305 |
| AGTGACAA | 0.439 |
| AATACGAA | 0.337 |
| CCATACGA | 0.283 |
| TAGCCCTA | -0.149 |
| ATGATGTA | 0.272 |
| CAACTGGA | -0.182 |

| Sequence | PBM E-score |
| --- | --- |
| AAGCCCCC | -0.352 |
| ACTTAGGC | -0.111 |
| TGCGACAA | 0.0936 |
| GGGTAGAA | -0.0486 |
| GTATAGGA | 0.0694 |
| AGATCAAG | 0.112 |
| GAACAGTC | -0.0496 |
| GGCCGTAA | 0.121 |
| GCATATCA | 0.319 |
| CGTGTAAC | 0.237 |
| TAGTGACA | 0.414 |
| CCGCGAAC | 0.00614 |
| ACCGTTTG | 0.103 |
| CGCTGCCG | -0.0244 |
| AATGATCT | 0.324 |
| GGACGTGA | 0.0158 |
| AACCTGGC | -0.112 |
| GTTGATGA | 0.283 |
| TAAATGCA | 0.0499 |
| AATTATCG | 0.178 |
| TAATATCA | 0.344 |
| ATCATCGC | 0.301 |

| Sequence | PBM E-score |
| --- | --- |
| CAATGACA | 0.214 |
| AGAAGTTG | -0.0778 |
| ATGTGATC | 0.18 |
| AATGATGC | 0.196 |
| ATCATACC | 0.205 |
| GACATCAA | 0.178 |
| ATCATCAA | 0.26 |
| ACTTTGTA | 0.0728 |
| CACAAGAG | -0.0119 |
| GGACCGCA | -0.155 |
| ACGACGAG | 0.156 |
| TGTAACAA | 0.0346 |
| CATCATCA | 0.254 |
| ATCGTATG | 0.302 |
| CTGGGCAA | -0.172 |
| GAGCCGTA | 0.347 |
| CAGGATGA | 0.197 |
| GGACGGTA | 0.134 |
| CTCACTAC | 0.203 |
| TAAGACTA | -0.0858 |
| ATGATCTA | 0.297 |
